Data from the supplement of paper PMC11732987, “Enantioselective OTUD7B fragment discovery through chemoproteomics screening and high-throughput optimisation” (Communications Chemistry, 2025).

How the values were obtained:
Assay in all cases: log2 ratio of Biotin-Ahx-Ub-VS probe labelling (fragment/DMSO); higher = less target engagement (more negative = stronger competition), active = hit call of the paper (q ≤ 0.05, log2 ratio ≤ -1)
Conditions in all cases: compound concentration: 200 uM; treatment time: 3 h
USP34 = USP34 (UniProt Q70CQ2)
USP34, sequence (Q70CQ2 whole entry, the tested form may be a part): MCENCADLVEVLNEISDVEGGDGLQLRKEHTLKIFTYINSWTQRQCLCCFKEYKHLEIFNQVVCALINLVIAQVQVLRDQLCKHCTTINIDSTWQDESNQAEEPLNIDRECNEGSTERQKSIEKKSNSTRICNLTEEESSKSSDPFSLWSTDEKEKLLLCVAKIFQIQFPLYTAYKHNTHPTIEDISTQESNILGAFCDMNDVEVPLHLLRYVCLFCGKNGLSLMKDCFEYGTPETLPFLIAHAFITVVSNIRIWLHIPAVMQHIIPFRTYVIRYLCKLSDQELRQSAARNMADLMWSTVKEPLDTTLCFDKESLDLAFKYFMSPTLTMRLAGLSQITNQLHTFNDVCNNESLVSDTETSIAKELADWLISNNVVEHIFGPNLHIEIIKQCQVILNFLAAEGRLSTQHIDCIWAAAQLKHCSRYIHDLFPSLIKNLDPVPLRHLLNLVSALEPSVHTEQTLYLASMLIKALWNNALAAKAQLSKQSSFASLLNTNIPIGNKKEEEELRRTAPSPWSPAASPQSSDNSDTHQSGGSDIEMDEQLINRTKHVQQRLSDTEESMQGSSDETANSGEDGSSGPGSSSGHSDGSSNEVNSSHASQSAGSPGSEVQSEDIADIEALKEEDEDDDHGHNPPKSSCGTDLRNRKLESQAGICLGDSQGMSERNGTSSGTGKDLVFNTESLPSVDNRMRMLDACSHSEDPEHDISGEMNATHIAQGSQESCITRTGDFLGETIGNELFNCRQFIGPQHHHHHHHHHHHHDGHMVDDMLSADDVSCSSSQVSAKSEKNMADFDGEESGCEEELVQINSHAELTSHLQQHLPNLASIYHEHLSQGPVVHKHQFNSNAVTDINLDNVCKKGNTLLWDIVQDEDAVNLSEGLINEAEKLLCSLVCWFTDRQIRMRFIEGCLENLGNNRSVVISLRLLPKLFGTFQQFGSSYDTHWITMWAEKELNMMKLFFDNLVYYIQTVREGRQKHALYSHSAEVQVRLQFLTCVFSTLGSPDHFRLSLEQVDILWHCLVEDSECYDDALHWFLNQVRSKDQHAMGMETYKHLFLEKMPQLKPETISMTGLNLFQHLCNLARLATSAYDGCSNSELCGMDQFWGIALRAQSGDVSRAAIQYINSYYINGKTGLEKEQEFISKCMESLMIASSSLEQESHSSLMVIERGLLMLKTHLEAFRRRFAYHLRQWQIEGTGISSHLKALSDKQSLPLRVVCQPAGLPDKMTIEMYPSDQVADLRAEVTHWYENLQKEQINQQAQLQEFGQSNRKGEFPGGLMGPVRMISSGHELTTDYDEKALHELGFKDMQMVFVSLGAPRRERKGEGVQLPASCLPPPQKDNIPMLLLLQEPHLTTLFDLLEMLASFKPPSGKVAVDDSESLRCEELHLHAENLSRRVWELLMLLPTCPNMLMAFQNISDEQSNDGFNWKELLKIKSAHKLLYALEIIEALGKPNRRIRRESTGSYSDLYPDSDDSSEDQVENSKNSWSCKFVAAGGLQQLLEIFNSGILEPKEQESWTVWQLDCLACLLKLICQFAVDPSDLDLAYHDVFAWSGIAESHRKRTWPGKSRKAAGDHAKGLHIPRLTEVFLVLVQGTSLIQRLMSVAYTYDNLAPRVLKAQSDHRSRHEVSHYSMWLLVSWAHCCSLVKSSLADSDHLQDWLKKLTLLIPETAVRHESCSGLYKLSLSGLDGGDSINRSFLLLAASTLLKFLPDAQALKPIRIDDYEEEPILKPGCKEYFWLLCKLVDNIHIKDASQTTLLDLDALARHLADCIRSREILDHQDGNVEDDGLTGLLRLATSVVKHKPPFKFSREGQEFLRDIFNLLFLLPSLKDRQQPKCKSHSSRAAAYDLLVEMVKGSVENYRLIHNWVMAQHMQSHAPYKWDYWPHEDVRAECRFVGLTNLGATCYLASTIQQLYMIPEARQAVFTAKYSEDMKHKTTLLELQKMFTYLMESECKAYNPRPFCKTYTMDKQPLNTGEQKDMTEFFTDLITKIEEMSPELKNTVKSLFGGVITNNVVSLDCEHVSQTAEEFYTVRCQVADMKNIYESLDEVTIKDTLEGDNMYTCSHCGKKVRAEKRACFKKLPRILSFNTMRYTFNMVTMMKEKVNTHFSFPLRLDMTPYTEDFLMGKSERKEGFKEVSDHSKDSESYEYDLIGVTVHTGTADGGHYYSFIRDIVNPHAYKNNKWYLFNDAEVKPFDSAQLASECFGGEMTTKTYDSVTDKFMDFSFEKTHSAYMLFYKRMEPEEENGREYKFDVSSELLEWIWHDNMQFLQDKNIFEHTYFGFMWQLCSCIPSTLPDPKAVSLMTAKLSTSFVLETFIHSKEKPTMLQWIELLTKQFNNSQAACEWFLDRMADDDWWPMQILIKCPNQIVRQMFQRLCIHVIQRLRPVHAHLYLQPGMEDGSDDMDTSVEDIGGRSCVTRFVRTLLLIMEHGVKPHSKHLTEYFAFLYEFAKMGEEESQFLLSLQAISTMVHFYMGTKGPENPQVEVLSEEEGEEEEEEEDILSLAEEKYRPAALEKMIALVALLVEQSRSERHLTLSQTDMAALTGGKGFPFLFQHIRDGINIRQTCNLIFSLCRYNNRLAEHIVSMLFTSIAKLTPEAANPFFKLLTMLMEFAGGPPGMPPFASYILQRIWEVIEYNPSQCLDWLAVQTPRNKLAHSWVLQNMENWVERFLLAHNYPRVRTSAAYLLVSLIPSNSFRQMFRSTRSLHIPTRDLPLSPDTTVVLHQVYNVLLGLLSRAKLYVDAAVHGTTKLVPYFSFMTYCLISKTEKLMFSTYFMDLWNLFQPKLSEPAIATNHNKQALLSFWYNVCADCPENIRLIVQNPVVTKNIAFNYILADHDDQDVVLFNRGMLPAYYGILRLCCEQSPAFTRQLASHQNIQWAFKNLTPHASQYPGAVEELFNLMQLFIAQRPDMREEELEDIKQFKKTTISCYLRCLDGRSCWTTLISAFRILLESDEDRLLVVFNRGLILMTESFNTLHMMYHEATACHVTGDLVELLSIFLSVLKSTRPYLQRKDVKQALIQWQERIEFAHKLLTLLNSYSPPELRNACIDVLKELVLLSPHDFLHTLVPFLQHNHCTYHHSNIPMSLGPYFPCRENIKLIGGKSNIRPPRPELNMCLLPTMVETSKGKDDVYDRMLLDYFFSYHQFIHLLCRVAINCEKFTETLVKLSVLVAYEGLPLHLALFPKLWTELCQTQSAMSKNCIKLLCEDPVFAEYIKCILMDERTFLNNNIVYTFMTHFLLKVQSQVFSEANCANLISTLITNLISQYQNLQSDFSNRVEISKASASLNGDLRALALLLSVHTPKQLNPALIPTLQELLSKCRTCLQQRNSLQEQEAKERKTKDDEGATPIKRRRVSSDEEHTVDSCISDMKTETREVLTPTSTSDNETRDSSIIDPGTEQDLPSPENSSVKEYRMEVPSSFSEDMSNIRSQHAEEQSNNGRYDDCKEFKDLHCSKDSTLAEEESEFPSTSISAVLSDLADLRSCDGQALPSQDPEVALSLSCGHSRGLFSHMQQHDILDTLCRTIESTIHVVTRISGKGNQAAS
How it was run: (§1)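 HEK293T lysate (495 µg per sample, in Tris/CHAPS/IGEPAL buffer with protease inhibitors) was exposed in triplicate for 3 h to fragment at 200 µM or to vehicle, then to Biotin-Ahx-Ub-VS at 0.5 µM final for 1 h. Labelled DUBs were enriched on NeutrAvidin, digested with LysC and trypsin, and analysed by diaPASEF LC-MS/MS. Spectronaut label-free quantities were normalised to the global median, and values are average log2 ratios of fragment over vehicle from an unpaired t-test. Only proteins with ≥2 unique peptides were used.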

USP36 = biological target: T1, USP36 (UniProt Q9P275)
T1 sequence (whole entry): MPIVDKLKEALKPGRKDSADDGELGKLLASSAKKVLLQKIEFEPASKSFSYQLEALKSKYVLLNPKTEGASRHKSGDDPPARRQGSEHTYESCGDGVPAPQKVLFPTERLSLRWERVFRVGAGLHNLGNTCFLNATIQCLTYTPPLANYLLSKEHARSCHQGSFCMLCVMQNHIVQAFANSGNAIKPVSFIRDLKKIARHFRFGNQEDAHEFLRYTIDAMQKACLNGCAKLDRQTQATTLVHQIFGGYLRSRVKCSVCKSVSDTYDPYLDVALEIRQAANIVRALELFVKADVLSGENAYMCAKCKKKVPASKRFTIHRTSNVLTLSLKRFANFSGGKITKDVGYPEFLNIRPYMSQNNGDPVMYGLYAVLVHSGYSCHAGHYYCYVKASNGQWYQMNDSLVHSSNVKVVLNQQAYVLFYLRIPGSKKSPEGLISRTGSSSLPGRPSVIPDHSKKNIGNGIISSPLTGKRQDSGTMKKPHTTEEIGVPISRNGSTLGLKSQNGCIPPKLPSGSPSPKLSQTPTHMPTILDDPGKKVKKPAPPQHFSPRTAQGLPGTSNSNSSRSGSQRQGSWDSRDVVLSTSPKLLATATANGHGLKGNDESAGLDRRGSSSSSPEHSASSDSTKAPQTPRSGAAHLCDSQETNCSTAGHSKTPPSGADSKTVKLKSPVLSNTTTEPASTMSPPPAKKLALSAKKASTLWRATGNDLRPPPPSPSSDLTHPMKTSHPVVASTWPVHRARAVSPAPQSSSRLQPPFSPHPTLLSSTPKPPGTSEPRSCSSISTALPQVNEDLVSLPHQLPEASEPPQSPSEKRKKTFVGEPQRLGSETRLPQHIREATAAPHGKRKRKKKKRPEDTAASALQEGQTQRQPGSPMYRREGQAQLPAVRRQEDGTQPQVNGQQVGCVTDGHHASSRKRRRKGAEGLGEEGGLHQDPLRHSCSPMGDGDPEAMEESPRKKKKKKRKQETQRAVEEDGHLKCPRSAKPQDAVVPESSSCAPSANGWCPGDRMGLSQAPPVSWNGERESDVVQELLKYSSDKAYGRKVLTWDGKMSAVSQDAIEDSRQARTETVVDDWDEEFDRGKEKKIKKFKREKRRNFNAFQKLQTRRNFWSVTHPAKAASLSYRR
How it was run: as §1

USP38 = biological target: T2, USP38 (UniProt Q8NB14)
T2 sequence (whole entry): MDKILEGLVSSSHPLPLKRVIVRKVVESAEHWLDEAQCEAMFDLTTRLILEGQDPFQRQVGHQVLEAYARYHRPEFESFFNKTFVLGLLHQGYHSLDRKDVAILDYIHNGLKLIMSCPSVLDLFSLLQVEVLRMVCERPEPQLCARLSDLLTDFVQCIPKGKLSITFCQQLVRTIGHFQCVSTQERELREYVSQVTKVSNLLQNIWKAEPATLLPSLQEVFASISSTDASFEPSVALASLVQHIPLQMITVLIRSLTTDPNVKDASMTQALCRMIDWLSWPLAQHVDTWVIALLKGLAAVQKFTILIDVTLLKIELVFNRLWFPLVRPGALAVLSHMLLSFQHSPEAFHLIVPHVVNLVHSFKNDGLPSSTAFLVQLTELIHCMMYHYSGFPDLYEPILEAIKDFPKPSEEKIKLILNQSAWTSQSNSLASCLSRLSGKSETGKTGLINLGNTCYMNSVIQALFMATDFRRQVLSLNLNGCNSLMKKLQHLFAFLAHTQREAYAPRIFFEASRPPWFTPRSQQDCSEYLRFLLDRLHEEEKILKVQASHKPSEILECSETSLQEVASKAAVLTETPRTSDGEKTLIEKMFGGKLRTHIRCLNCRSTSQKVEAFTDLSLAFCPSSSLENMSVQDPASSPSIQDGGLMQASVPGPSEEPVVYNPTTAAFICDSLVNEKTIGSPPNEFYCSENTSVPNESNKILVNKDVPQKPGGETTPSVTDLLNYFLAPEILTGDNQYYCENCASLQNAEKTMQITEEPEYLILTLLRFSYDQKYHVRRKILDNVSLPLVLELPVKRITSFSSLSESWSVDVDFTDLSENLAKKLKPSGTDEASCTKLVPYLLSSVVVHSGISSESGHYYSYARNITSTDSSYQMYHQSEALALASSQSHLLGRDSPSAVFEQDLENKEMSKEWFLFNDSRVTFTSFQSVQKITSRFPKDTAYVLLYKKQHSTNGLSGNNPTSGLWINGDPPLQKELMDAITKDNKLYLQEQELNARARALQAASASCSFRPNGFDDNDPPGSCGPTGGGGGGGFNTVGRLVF
How it was run: as §1

USP39 = biological target: T3, USP39 (UniProt Q53GS9)
T3 sequence (whole entry): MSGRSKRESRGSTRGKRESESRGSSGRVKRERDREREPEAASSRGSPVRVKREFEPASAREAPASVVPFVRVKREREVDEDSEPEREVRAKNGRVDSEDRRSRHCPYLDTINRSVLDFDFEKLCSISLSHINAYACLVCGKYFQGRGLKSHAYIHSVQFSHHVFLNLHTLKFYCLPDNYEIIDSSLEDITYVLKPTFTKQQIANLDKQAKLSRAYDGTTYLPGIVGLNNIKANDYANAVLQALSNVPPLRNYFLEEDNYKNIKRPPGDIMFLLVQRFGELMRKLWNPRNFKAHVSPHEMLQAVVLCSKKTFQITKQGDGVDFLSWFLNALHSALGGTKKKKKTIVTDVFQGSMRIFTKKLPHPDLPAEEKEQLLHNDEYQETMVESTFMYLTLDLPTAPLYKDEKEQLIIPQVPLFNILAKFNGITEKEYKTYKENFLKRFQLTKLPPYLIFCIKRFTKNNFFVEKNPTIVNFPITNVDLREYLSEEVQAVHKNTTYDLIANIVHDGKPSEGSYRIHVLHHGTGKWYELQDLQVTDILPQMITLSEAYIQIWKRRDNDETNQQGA
How it was run: as §1

USP4 = biological target: T4, USP4 (UniProt Q13107)
T4 sequence (whole entry): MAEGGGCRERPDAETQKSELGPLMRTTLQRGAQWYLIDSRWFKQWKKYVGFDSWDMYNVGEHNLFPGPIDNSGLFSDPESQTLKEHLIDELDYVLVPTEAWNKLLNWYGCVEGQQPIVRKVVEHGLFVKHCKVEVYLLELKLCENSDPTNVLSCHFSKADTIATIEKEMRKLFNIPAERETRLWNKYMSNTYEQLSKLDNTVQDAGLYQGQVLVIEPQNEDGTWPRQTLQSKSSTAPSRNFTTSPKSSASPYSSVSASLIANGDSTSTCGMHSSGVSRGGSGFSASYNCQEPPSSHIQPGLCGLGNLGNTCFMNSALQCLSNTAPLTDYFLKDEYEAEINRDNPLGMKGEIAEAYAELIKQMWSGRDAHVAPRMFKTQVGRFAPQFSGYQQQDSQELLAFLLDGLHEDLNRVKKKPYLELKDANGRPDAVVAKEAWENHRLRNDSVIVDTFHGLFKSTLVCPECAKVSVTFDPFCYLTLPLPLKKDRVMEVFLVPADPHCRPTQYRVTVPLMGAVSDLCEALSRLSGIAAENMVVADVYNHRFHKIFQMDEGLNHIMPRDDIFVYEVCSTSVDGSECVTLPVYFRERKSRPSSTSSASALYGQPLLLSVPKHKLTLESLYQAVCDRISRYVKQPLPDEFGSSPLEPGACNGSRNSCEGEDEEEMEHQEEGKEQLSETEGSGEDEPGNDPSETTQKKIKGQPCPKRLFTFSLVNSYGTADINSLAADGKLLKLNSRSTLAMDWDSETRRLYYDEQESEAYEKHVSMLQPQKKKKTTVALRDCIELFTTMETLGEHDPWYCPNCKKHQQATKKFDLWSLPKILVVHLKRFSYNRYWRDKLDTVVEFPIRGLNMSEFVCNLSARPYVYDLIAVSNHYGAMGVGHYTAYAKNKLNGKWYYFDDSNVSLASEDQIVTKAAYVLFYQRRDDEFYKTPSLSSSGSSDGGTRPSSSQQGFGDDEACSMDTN
How it was run: as §1

Measured: log2 ratio of Biotin-Ahx-Ub-VS probe labelling

O=C(CCl)N1CCOCCC1c1ccccc1 (stereo not given)
inactive: USP34 0.169 | USP36 0.192 | USP38 0.104 | USP39 0.0858 | USP4 -0.196
